According to PubChem BioAssay (NCI):
“And” between values parts separate entries of the source, which are not always exact repeats. Equal values may be shown once. This is part of a sample that, as a whole, favours compounds with a hit. Of some 83,000 tested, about 20% had one in any assay.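 Single-dose data. Exposure time 48 hours. Values below 10 considered active.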 The source made the active and inactive calls.

Each compound was assayed on HL-60(TB) leukemia (assay: NCI-60 one-dose screen, 48 h (100 = growth as untreated, 0 = no growth, -100 = all killed)). Settings: 10 µM unless noted.
Protocol: Growth inhibition of the HL-60(TB) human tumor cell line is measured as a screen for anti-cancer activity. Cells are grown in 96 well plates and exposed to the test compound for 48 hours. Compounds are tested at a single concentration, which is 10^-5 M for most compounds. The reported endpoint is percent growth (GI% or GIPRCNT), where numbers from 0 - 100% represent growth inhibition, and numbers from -100% - 0 represent cell death. For example, a value of 40 represents 60% growth inhibition. A value of 0 means no net growth occurred over the course of the experiment. A value of -40 indicates 40% of cells at the beginning of the experiment died by the end of the experiment. A value of -100 means all cells are dead at the end of the experiment.
NCI-60 Human Tumor Cell Lines Screen was performed using the standard one-dose NCI protocol, which is described in more detail at https://dtp.cancer.gov/discovery_development/nci-60/default.htm.
Compounds with GIPRCNT values below 10 were considered active. Activity score was based on GIPRCNT using the following formula: […]
Score is 0 for GIPRCNT values of 100 or above, 50 for GIPRCNT values of 0, and 100 for GIPRCNT values of -100.

Row | SMILES | growth
1 | O=C1/C(=C/c2cc(F)cc(F)c2)Cc2cc3c(cc21)OCO3 | 3.69% (active)
2 | CC1=C(C)C(=O)C(Nc2cccc(C(F)(F)F)c2)=C(Cl)C1=O | 38.5% (inactive)
3 | Cn1cc(-c2nn3cc(-c4ccncc4)nc3s2)c2cc(Br)ccc21 | 17.3% (inactive)
4 | Cc1ccc(/C=C/CC(=O)Nc2ccc(C(=O)Nc3ccc(F)cc3N)cc2)cn1 | 8.39% (active)
5 | O=S(=O)(NCCNc1nccc(-n2cnc3ccccc32)n1)c1ccc(Br)cc1 | 114% (inactive)
6 | C/C=C/CC(C)C(O)[C@H](NC(=O)[C@@H]1CCCN1C(=O)C(C)(C)NC(=O)CCCCCCCCC)C(=O)NC(C)(C)C(=O)N[C@@H](CCC(N)=O)C(=O)N[C@H](CCC(N)=O)C(=O)NC(C)(C)C(=O)NC(C)(C)C(=O)N[C@@H](CCC(N)=O)C(=O)N[C@H](CC(C)C)C(=O)N[C@H](CO)CC(C)C (stereo not given in full) | -52.1% (active) and -47.2% (active)
7 | C[C@@H](Nc1c(C#N)cnc2ccc(-c3cnc(N)nc3)cc12)c1ccccc1 | 8.49% (active)
8 | O=C1C2=C(C(=O)c3c(O)cccc31)C(c1ccco1)c1sc(=O)[nH]c1S2 (stereo not given) | -17.6% (active)
9 | C=C1C(=O)O[C@@H]2C[C@@H](C)CCC(=O)[C@](C)(OC(C)=O)C[C@H](OC(=O)/C(C)=C\C)[C@@H]12 | 26.4% (inactive)
10 | Nc1nc(-c2cccc([N+](=O)[O-])c2)c(N=Nc2cccc([N+](=O)[O-])c2)s1 | 118% (inactive)
11 | Cc1cc(=O)oc2cc(OCCCOc3ccc(/C=C/C(=O)Nc4ccc(Cl)cc4)cc3)ccc12 | 86.1% (inactive)
12 | O=C(NCCCNc1cc(-c2cn(-c3ccccc3)nc2-c2cccc(O)c2)ccn1)Nc1cc(C(F)(F)F)cc(C(F)(F)F)c1 | 71.9% (inactive)
13 | CN1CCN(Cc2ccc(NC(=O)c3cncc(C#Cc4cnc5ccc(O[C@@H]6CCOC6)nn45)c3)cc2C(F)(F)F)CC1 | -48.8% (active)
14 | Clc1ccc2c(NCCCn3ccnc3)c3oc4ccccc4c3nc2c1 | 40.4% (inactive)
15 | CCCC[n+]1ccc(SCC(=O)n2ccc3ccccc32)c2ccccc21 | 86.8% (inactive)
16 | CS(=O)(=O)Nc1cc(-c2ccc3ncc(C#N)c(NCc4ccccc4)c3c2)cnc1Cl | -29.2% (active)
17 | Cc1ccc(-c2nc(SCC(=O)c3ccccc3)nc(Nc3ccc(S(N)(=O)=O)cc3)c2C#N)cc1 | 95.9% (inactive)
18 | CSc1ccc(/C(=N/N=C(N)N)c2ccc(F)cc2)cc1 | -31.7% (active)
19 | CCC1=Cc2c(OC)cccc2OC12C=Cc1c(OC)cccc1O2 (stereo not given) | -6.34% (active)
20 | Cc1ccc(NC(=O)CNc2cc(C(N)=O)cc(F)c2C)c(Cl)c1 | 133% (inactive)

Row | SMILES | growth
21 | Clc1ccc(-c2csc(N/N=C/c3nc4ccccc4n3C3CC3)n2)cc1 | 107% (inactive)
22 | O=C1CCCc2nc(Nc3ccc(S(=O)(=O)Nc4ccc([N+](=O)[O-])cc4)cc3)ncc21 | 110% (inactive)
23 | C(=N\Nc1nc(N/N=C/c2ccc3c(c2)OCO3)nc(N2CCCCC2)n1)/c1ccc2c(c1)OCO2 | 60.4% (inactive)
24 | CSc1ccc(C(=NNS(=O)(=O)c2ccc(C)cc2)c2ccc(Cl)cc2)cc1 | 97.1% (inactive)
25 | CC(=O)N1C(=S)NC(=O)C1CC(C)C (stereo not given) | 106% (inactive)
26 | Cc1cc2nc(C(Cl)Cl)nc(-c3ccc(S(=O)(=O)N(C)C)cc3)n2n1 | 0.868% (active)
27 | COc1cc(-c2nnc(SCc3ccc(O)c4ncccc34)n2-c2ccccc2)cc(OC)c1OC | -17.8% (active)
28 | CN1CCN(Cc2ccc(NC(=O)c3cncc(C#Cc4cnc5ccc(N6CCSCC6)nn45)c3)cc2C(F)(F)F)CC1 | -41.6% (active)
29 | C#Cc1nc(C2=C(C)C(=N\O)/C(=N/O)C2)cs1 | 81.7% (inactive)
30 | Cc1nn(-c2ccccc2)c2ncnc(N/N=C/c3ccccc3O)c12 | -7.88% (active)
31 | Cn1cc(-c2cc3ncnc(Nc4ccc(CC(=O)Nc5nc(C(C)(C)C)cs5)cc4)c3s2)cn1 | 29.2% (inactive)
32 | O=C(/C=C/C=C/c1csc(Br)n1)NO | 58.4% (inactive)
33 | Cn1cc(-c2cc(N)n3nc(-c4cn(C)c5ccc(F)cc45)cc3n2)c2cc(F)ccc21 | -32.4% (active)
34 | O=C(COc1ccc(/C=C2\C(=O)Nc3cc(Cl)ccc32)cc1)Nc1ccc(Cl)cc1 | 61% (inactive)
35 | COc1cc(/C=C2\C(=O)Nc3ccccc32)ccc1OCc1ccc(Cl)cc1 | 113% (inactive)
36 | Cc1ccc(OCc2occc2C(=O)N2CCOCC2)cc1 | 107% (inactive)
37 | O=C1Nc2ccccc2/C1=N\c1nnc(-c2ccccc2)o1 | 99.6% (inactive)
38 | CCCCCCNC(=O)Oc1ccc(/C(=C(/C)c2ccccc2)c2ccc(OCCN3CCCCCC3)cc2)cc1 | -39.6% (active)
39 | COc1ccc2c(c1)c(-c1nc(N)nnc1-c1c[nH]c3ccccc13)cn2C | 3.5% (active)
40 | COc1ccc(-c2cc(C(=O)N=Nc3c(O)[nH]c4ccccc34)c3ccccc3n2)cc1OC | 106% (inactive)
